High-throughput results as filed in PubChem.
KinaseGlo FLuc = Counterscreen for Luciferase (Kinase-Glo TM) Inhibition | Luciferin 4-monooxygenase (Photuris pensylvanica), Q27757 | Kinase-Glo luciferase, ATP luminescence, 8 min | Potency, µM (highest dose often 38.3 µM), for inactives: at the highest dose activity change, negative = inhibition, usual class: inhibitors | 0.28% of 200,000 active; also: % is scaled to controls: 0 for no effect and ±100 for the full control effect; nearly all actives have a fitted effect of over 60% in size
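Inhibition of Kinase-Glo luciferase light generation was assessed at 10 uM ATP in pH 7.2 imidazole buffer, with luminescence measured after eight minutes at ambient temperature.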
SMN2 splice up = qHTS Assay for Enhancers of SMN2 Splice Variant Expression; HEK293 SMN2-luciferase splicing reporter, luminescence, 30-36 h; Potency, µM (series often up to 46.1 µM), for the others: at the top dose activity change, positive = activation, most hits filed as activators; 2.8% of 210,000 active; also: % of control where 0% means no effect; nearly all actives have a fitted effect of over 55% in size
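HEK293 cells carry an SMN2 […]–luciferase reporter in which exon 7 inclusion puts luciferase in frame. Cells were plated 10-12 h before compound addition, then incubated 30-36 h at 37C. ONE-Glo luminescence was read; sodium butyrate at 4.5 mM final served as control.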
ELG1 genotoxic = qHTS screen for small molecules that induce genotoxicity in human embryonic kidney (HEK293T) cells expressing luciferase-tagged ELG1 | HEK293T ELG1-luciferase reporter, luminescence, 16 h | Potency, µM (top dose mostly 46 µM), for the others: at the highest dose activity change, positive = activation, hits mostly activators | 1.3% of 330,000 active | AID 504466, 2011; also: % of control where 0% means no effect; nearly all actives have a fitted effect of over 60% in size
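Cells (2,000/well) expressing the ELG1-luciferase fusion are dosed by pin tool and kept 16 hr at 37 °C, 5% CO2. Signal comes from ONE-Glo luciferase reagent after 30 min at room temperature.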
NPC1 prom act = qHTS Assay for NPC1 Promoter Activators | Huh7 NPC1 promoter luciferase reporter, 24 h | Potency, µM (top dose mostly 9.22 µM), without a hit: at the highest dose activation, most hits filed as activators | 2.4% of 320,000 active; also: % of control where 0% means no effect; nearly all actives have a fitted effect of over 60% in size
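Luminescence from an NPC1 promoter-driven luciferase reporter in stably transfected Huh7 cells was measured after 24 h compound treatment at 37 °C, followed by 10 min ambient incubation with luciferase detection reagent.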
Rab9 promoter act = qHTS Assay for Rab9 Promoter Activators. Huh7 Rab9 promoter-luciferase reporter, luminescence, 24 h. Potency, µM (top dose mostly 9.22 µM), for inactives: at the highest dose activation, negative = inhibition, hits mostly activators. 2.8% of 320,000 active. AID 485297, 2010; also: % of control where 0% means no effect; nearly all actives have a fitted effect of over 60% in size
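Measured in stably transfected Huh7 cells bearing a Rab9 promoter–luciferase construct: 24 h compound treatment at 37 °C, followed by luminescence detection.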
FLuc modulator = qHTS profiling assay for firefly luciferase inhibitor/activator using purifed enzyme and Km concentrations of substrates (counterscreen for miR-21 project); 6.9% of 360,000 active; Luciferin 4-monooxygenase (Photinus pyralis), P08659; purified FLuc, Km substrates, luminescence inhibition; Potency, µM (top dose mostly 57.5 µM), inactives show top-dose activity change, negative = inhibition, usual class: inhibitors;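 also: plate controls were vehicle for no effect and reference inhibitor for full effect; nearly all actives have a fitted effect of over 55% in size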
Target sequence (P08659 whole entry, looked up): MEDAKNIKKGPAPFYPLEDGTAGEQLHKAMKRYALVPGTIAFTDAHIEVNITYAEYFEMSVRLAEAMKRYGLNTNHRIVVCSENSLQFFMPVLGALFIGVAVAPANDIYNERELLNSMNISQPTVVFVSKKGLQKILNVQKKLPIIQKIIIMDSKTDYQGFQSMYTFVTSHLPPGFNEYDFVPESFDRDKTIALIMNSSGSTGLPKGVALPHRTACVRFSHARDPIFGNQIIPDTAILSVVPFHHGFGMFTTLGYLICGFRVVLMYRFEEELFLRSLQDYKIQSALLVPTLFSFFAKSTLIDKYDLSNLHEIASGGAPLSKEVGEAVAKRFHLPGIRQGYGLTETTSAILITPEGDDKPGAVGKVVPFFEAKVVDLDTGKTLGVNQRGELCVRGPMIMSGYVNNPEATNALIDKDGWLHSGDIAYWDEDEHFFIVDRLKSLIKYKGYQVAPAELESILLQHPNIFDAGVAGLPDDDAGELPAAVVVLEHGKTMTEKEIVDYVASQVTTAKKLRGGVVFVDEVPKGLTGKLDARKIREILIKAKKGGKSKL
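Purified P. pyralis luciferase, 10 nM final, with Km-level 10 uM D-luciferin and 10 uM ATP in 50 mM Tris acetate pH 7.5, 10 mM Mg acetate, 0.01% Tween-20, 0.05% BSA; 6-point qHTS titration about 60 µM downward; luminescence read.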
Active calls of the source: *; ? = inconclusive; . = not tested or not shown; [ ] = dose if it differs, or a comment. An excerpt weighted towards active compounds, which were near 7.3% of everything screened. Calls follow the shape of the dose curve; as a rule, active = well fitted curve in the direction sought with a large enough effect; inconclusive = small, poorly fitted or top-dose-only effect, or another doubt; inactive = no such curve, though single readings can be large; an effect the other way counts as inactive or inconclusive. Potency is read from the fitted curve at half-maximal effect.

SMILES	KinaseGlo FLuc	SMN2 splice up	ELG1 genotoxic	NPC1 prom act	Rab9 promoter act	FLuc modulator
Cc1ccc(C(=O)Nc2ccc3c(c2)OCCO3)cc1	.	.	0.58µM*	0.28µM*	0.32µM*	0.43µM*
NC1=NC(=Nc2ccccc2)c2ccccc21	-5%	?	?	-5%	1%	-19%
c1cncc(-c2nnc(-c3cccs3)o2)c1	-2%	1%	11%	15%	?	-14%
Clc1ccc(-n2ncc3c(NCc4ccccn4)ncnc32)cc1	-6%	5%	-3%	?	?	.
CCOC(=O)C1CCN(S(=O)(=O)c2ccc(-c3nc4ccccc4s3)s2)CC1	5%	-28%	?	30%	17%	21µM*
O=C(CNC(=O)c1ccc(Cl)cc1Cl)OCC(=O)c1ccc2c(c1)OCCO2	-1%	-12%	-2%	2%	10%	17µM*
CCOc1ccc(CNC(=O)C2CCCN(S(=O)(=O)c3ccc4c(c3)CCCC(=O)N4)C2)cc1 (stereo unspecified)	.	.	.	.	.	-3%
O=S(=O)(c1ccc(C2CCCCC2)cc1)N1CCN(c2cc(Cl)ccc2Cl)CC1	.	5%	.	.	.	-5%
O=C(c1ccc([N+](=O)[O-])o1)N1CCN(c2nc3ccc(F)cc3s2)CC1	.	.	-4%	-6%	16%	5%
CCCNC(=O)C(=O)Nc1ccc(N(C)C)cc1	2%	11µM*	?	?	3.2µM*	13µM*
CCCCC1=CC2=CC(=O)C(C)(OC(=O)CC)C(=O)C2=CN1CCCN(CC)CC (stereo unspecified)	-2%[7.66 µM]	-1%[9.22 µM]	.	.	.	.
CCN(CC)CCCNC(=O)c1c(C)oc2ncn(CC(C)C)c(=O)c12	.	.	.	.	.	-5%
COc1cc(C(=O)Nc2ccc3ccccc3c2)cc(OC)c1OC	.	.	?	-21%	0%	19µM*
COc1ccc(N2C(=O)C(Cl)=C(NCc3ccccc3)C2=O)cc1	-3%	0%	12%	-1%	6%	21µM*
Cc1cc(N2CCN(c3ccccc3)CC2)n2cc(-c3ccccc3)nc2n1	-5%	-10%	-5%	1%	1%	24µM*
CCCn1nnc(NC(=O)c2ccc(Br)cc2)n1	4%	14µM*	9.2µM*	?	4µM*	?
O=C(CSc1nc(NS(=O)(=O)c2ccccc2)cc(=O)[nH]1)Nc1ccc(F)cc1	-3%	13%	0%	-5%	-1%	7%
Cc1cc(C)nc(N/N=C/c2cccc([N+](=O)[O-])c2)n1	.	.	0%	1%	10%	-19%
CCOc1ccccc1NC(=O)CN1C(=O)CC(c2ccc(C)c(C)c2)=Nc2ccccc21	.	.	.	.	.	27µM*
Cc1cccc(NC(=O)c2ccc(Cl)nc2)n1	.	.	18%	10%	12%	-8%
COC(=O)c1ccccc1S(=O)(=O)Oc1ccc(-c2ccc(C(=O)O)cc2)cc1	.	.	3%	11%	6%	-14%
O=C(Nc1ccc2c(c1)OCCO2)c1cccc(Cl)c1Cl	.	.	2.6µM*	3.5µM*	1.6µM*	7.6µM*
O=C(O)c1c[nH]c2c(ccc3[nH]cc(C(=O)O)c(=O)c32)c1=O	0%[7.66 µM]	-7%[9.22 µM]	.	.	.	.
Cc1ccc(-n2nnnc2SCC(=O)Nc2ccc3c(c2)OCCO3)cc1C	-3%	-45%	0%	1%	-1%	-16%
CCC(=O)N1CCN(c2nc3ccc(Br)cc3s2)CC1	.	.	?	?	?	15µM*
SMILES	KinaseGlo FLuc	SMN2 splice up	ELG1 genotoxic	NPC1 prom act	Rab9 promoter act	FLuc modulator
CCc1ccc(N2C(=O)C3C4C=CC(CC4)C3C2=O)cc1 (stereo unspecified)	.	.	9%	3%	19%	4.3µM*
O=C(Nc1cnc2ccccc2c1)c1ccco1	-14%	14µM*	?	1.4µM*	0.63µM*	7.6µM*
Cc1cc(C(=O)NCCC2=CCCCC2)ccc1[N+](=O)[O-]	-4%	.	?	4.5µM*	1.8µM*	12µM*
O=c1[nH]ncc2ccccc12	.	4%	.	.	.	.
CC(=O)c1ccc(NC(=O)CSC2=Nc3ccccc3N=C(c3ccc(F)cc3)C2)cc1	.	.	.	.	.	-2%
Cc1cccc(/C=N\NC(=O)c2ccc(Cl)cc2)c1O	-4%	.	?	-22%	?	1.5µM*
COc1ccc(C(=O)Oc2cc(-c3ccc(OC)c(OC)c3)cc(=O)c3c(C)oc(C)c23)cc1	.	.	.	.	.	-4%
COc1ccc(/C=N/NC(=O)c2ccco2)cc1OCc1ccccc1	.	.	-1%	0%	-4%	-12%
O=C(Cn1c(=O)n2nc(-c3cccc(F)c3)nc2c2ccccc21)N1CCN(c2ccccc2F)CC1	.	.	.	.	.	4%
Brc1cccc(-c2nnn3c2nc(N2CCCCC2)c2ccccc23)c1	.	-7%	.	.	.	0%
Nc1ccc2nc(SCC(=O)Nc3ccc(N4CCOCC4)c(Cl)c3)sc2c1	-2%	29%	?	12%	7%	?
Cc1csc(NC(=S)NC(=O)c2ccccc2)n1	.	.	21µM*	?	?	13µM*
COc1ccccc1C(=O)COC(=O)COc1cccc2c1OC(C)(C)C2	.	.	9.2µM*	2µM*	2.5µM*	4.8µM*
COc1cccc(Cn2c(=O)cc(C)c3c(C)nn(-c4ccc(C)cc4)c32)c1	.	.	.	.	.	2%
O=C(NCCC1=CCCCC1)c1ccc(CN2CCOCC2)cc1	-4%	13µM*	?	2.8µM*	1.4µM*	24µM*
COc1cc(OC)cc(C(=O)Nc2ccc(-n3cnnn3)c(C)c2)c1	14µM*	23%	?	?	?	15µM*
Cc1cccc(N2CCN(C(=O)CN3C(=O)C4CC=CCC4C3=O)CC2)c1C (stereo unspecified)	4%	1%	10%	?	3.2µM*	17µM*
O=S(=O)(c1ccccc1)c1nnn2c1nc(NCc1ccccc1)c1cc(Cl)ccc12	.	6%	.	.	.	2%
COc1ccc(C(C[N+](=O)[O-])C2(c3ccc(OC)c(OC)c3)C(=O)c3ccccc3C2=O)cc1 (stereo unspecified)	-4%	25µM*	-13%	28%	?	6µM*
CCOc1ccc(C(=O)Nc2cccc(C)n2)cc1	?	5µM*	?	2µM*	1µM*	2.4µM*
COc1cccc(C2=CC(c3cccc(OC)c3OC)n3nnnc3N2)c1 (stereo unspecified)	1%	?	?	-11%	12%	24µM*
C/C=C/C(=O)OCC(=O)Nc1ccc(SC(F)F)cc1	-1%	5%	2%	-27%	1%	17µM*
Fc1ccc(-c2nnc(NC3=NCCCCC3)o2)cc1	11µM*	-21%	?	?	0.089µM*	0.6µM*
Nc1ccc(-c2ccc(C(=O)O)s2)cn1	-14%	14%	2%	8%	2%	19µM*
